From PMC4336329 (PLoS ONE, 2015)
Hit rate of the full screen: of about 310,000 compounds, about 14,000 (4.5%) showed an effect of 50% or more. Effects have a minus sign here. The full list was thinned out, with strong results kept by preference.

target: human ether-à-go-go-related gene (hERG) potassium channel (human, UniProt Q12809); assay: primary screen, population patch clamp on CHO cells stably expressing hERG; higher = less effect of the substance
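Further: peak tail current of the secondary pulse compared with the same well before compound.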

Sequence of human ether-à-go-go-related gene (hERG) potassium channel (Q12809 whole entry, looked up): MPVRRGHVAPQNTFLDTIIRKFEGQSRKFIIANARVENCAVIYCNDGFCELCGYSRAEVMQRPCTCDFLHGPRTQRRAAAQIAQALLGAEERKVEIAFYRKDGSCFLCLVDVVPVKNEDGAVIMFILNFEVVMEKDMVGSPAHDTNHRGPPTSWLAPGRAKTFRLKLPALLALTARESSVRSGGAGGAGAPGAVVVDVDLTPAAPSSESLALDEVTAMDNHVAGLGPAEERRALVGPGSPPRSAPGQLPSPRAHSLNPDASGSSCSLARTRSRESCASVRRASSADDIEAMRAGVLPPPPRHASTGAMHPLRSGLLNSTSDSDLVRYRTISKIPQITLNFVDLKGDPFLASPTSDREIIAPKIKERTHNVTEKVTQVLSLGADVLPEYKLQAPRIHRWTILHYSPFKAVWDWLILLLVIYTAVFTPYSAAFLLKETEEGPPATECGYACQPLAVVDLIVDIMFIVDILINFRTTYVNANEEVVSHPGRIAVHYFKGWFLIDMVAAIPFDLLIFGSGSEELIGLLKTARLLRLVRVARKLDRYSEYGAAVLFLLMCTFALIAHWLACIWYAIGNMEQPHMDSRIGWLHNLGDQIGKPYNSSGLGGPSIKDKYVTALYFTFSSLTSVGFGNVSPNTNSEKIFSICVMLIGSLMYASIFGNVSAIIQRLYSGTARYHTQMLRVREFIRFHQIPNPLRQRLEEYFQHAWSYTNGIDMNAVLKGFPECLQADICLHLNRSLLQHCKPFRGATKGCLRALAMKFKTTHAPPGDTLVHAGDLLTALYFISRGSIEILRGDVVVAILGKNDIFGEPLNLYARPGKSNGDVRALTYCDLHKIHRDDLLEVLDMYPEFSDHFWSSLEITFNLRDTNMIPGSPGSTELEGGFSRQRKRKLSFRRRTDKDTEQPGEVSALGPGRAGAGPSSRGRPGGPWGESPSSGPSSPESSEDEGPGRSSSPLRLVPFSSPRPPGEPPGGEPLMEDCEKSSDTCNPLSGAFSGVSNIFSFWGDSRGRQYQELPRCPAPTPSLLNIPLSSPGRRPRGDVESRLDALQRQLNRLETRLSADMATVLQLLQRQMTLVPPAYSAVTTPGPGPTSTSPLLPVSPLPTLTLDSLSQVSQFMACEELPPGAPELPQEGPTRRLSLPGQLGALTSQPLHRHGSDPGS

Compound | hERG current change (%, negative = inhibition) at 10uM
Cc1ccccc1NS(=O)(=O)c1ccc(C(=O)NCCCN2CCOCC2)cc1 | 9.08%
N#CCCN(Cc1cccnc1)C(=O)Nc1ccccc1 | -3.06%
COc1ccc(N(Cc2ccccc2)N=O)cc1 | -23.3%
O=S(=O)(c1ccc(Cl)cc1Cl)N1CCCC1c1cccnc1 (centres unmarked) | 7.32%
COCCN(C(=O)COC(=O)c1ccccc1Oc1ccccc1)c1c(N)n(Cc2ccccc2)c(=O)[nH]c1=O | -21.6%
CC1CCCCC1NC(=O)c1ccc(S(=O)(=O)NCc2ccco2)cc1 (centres unmarked) | 7.19%
COc1ccc(OCC(=O)N2CCC3(CC2)CC(=O)c2ccccc2O3)cc1 | -88.9%
CN1CCN(/N=C/c2ccc(-c3ccc([N+](=O)[O-])cc3)o2)CC1 | -66%
CCOC(=O)N1CCN(C(=O)C2CC(=O)N(c3ccc(OC)cc3)C2c2ccc(OC)cc2)CC1 (centres unmarked) | -13.2%
O=C(c1ccccc1-c1nc(-c2ccccc2)no1)N1CCCC1 | -4.86%
COc1ccc(N2CC(C(=O)N3CCOCC3)CC2=O)cc1 (centres unmarked) | 18.3%
Cc1ccc(CNC(=O)c2oc3ccc(S(=O)(=O)N4CCC5(CC4)OCCO5)cc3c2C)cc1 | -3.35%
COc1ccc(O)c(CN2CCCC(C(=O)Nc3cccc(-n4cccn4)c3)C2)c1 (centres unmarked) | -14.9%
CN1C(C(=O)NCCc2cccs2)CC2Cn3c(nc4cc5ccccc5cc43)C21 (centres unmarked) | -65.9%
Cc1cc(OCCCN2CCCC2)ccc1Cl | -42.9%
Cc1ccc(C)c(S(=O)(=O)N2CCN(C(=O)CCNS(=O)(=O)c3ccccc3)CC2)c1 | -33.6%
CCCCCn1c(NCc2ccco2)nc2ccccc21 | -74.8%
CC(=O)NCCCC(=O)NN1C(=S)N(Cc2ccccc2)C(=O)C1CC(=O)Nc1cccc(C)c1 (centres unmarked) | 8.8%
O=C(Nc1cccc(-c2ccc(N3CCCCC3)nn2)c1)C(F)(F)F | -8.5%
CCOC(=O)C1CCCN(c2nc3ccccc3nc2C(C#N)C(=O)OC(C)COC)C1 (centres unmarked) | -55.2%
O=C(NCCCCCc1nc2ccccc2[nH]1)c1ccccc1Cl | -6.43%
NC(=O)c1ccccc1NC(=O)c1cc(S(=O)(=O)N2CCCCC2)ccc1N1CCOCC1 | -73.9%
CCN(CC)C(=O)C1CCC(CNS(=O)(=O)c2cccc3cccnc23)CC1 (centres unmarked) | 4.52%
CCc1nn(CC(=O)NCCCN2CCN(C)CC2)c(=O)c2cc3sccc3n12 | 7.04%
CCOC(=O)c1c(NC(=S)N2CCOCC2)sc2c1CCN(C(=O)OCC)C2 | -1.31%

Compound | hERG current change (%, negative = inhibition) at 10uM
Cc1ccc(NC(=O)c2cccc(S(=O)(=O)N3CCCC3)c2)nc1 | -7.18%
Cc1nc2cc(C(=O)N3CCc4ccccc43)ccc2n1-c1ccc(F)c(F)c1 | -69.7%
O=C(O)c1nn(-c2cccc(Cl)c2)c(=O)cc1O | 4.44%
COc1ccccc1CN(C(=O)c1ccco1)C(C(=O)NC1CCCC1)c1ccncc1 (centres unmarked) | -8.04%
c1ccc(N2CCN(c3nnnn3-c3ccccc3)CC2)cc1 | -11.2%
Cc1ccc(C(=O)NCCCn2ccnc2)cn1 | 4.36%
O=C(Nc1ccccc1)NC(Cc1ccc(O)cc1)C(=O)O (centres unmarked) | 17.4%
O=C(CN1CCN(S(=O)(=O)c2ccc(Br)cc2)CC1)N/N=C/c1ccncc1 | -70.6%
C=C(C)C1CC=C(C)/C(=N/NC(=O)COc2cccc3ccccc23)C1 (centres unmarked) | 10.9%
Cl.Clc1ccc(COc2cccc(CNCc3ccncc3)c2)cc1 | -59.8%
Cc1ccc(SCc2ccc(C(=O)N3CCCC3)cc2)cc1 | -30.1%
Cc1sc2ncnc(N3CCC(C(=O)Nc4ccc(Br)cc4Br)CC3)c2c1C | -7.07%
Cn1c(SCC(=O)N2CCCC2)nc2cccnc21 | 16.9%
Cc1cccc(NC(=O)c2cc3c(=O)n4ccccc4nc3n(CC(C)C)c2=N)c1 | -78%
OCCn1ccc(-c2ccccc2OCc2ccc(F)cc2)n1 | 4.9%
Cc1ccc(C(C)C)c(OCC(O)CN2CCN(CCO)CC2)c1.Cl (centres unmarked) | -13.9%
Cc1cc(OCC(=O)NCCc2c[nH]c3ccccc23)c2c(C)c(C)c(=O)oc2c1 | 3.37%
CCn1c(SCC(=O)NCc2cccs2)nnc1-c1cccs1 | -20.9%
COc1cc(-c2nc(CN3CCCCC3CCNC(C)=O)c(C)o2)ccc1F (centres unmarked) | -66.6%
O=C(NCCN1CCN(C(=O)c2ccc([N+](=O)[O-])cc2)CC1)C(=O)Nc1ccc(F)cc1 | -76.8%
Cc1ccc(S(=O)(=O)N2CCN(Cc3nc4ccccc4[nH]3)CC2)cc1C | -45.1%
Clc1ccccc1-c1nnc2sc(-c3ccco3)nn12 | -21.8%
COc1ccc2cc(-c3ccccc3)ncc2c1 | 5.65%
CCN(Cc1ccccc1)C(=O)COC(=O)CNC(=O)c1ccc(C)s1 | 1.42%
COc1ccc(NC(=O)c2ccc(NCCCN3CCOCC3)c([N+](=O)[O-])c2)cc1 | -3.71%

Compound | hERG current change (%, negative = inhibition) at 10uM
O=S(=O)(NCC(c1ccc2c(c1)OCO2)N1CCOCC1)c1ccc(F)cc1 (centres unmarked) | -6.81%
COc1ccc(N2CCN(CC(=O)NCc3ccc(Cl)cc3)CC2)cc1 | -55.7%
Cc1ccc(S(=O)(=O)N2CCN(C3CC(=O)N(CCc4ccccc4)C3=O)CC2)cc1C (centres unmarked) | -27.7%
O=C(c1ccc(-c2ccccc2)c(F)c1)C1CCCN(CCO)C1 (centres unmarked) | -44.8%
C[C@H](NC(=O)c1cc2c([nH]c3ccccc32)c(-c2ccccc2)n1)C(=O)O | 11.8%
O=C(NCCOc1ccccc1)C1CCC(=O)N(CCc2ccc(Cl)cc2)C1 (centres unmarked) | -88.2%
O=C(CCNC(=O)N1CCn2c1nc1ccccc12)NCc1ccc(F)cc1 | -6.29%
O=C(CN1CCCCC1)Nc1ccccc1Cl | 21.1%
COc1ccc2c(CCNC(=O)c3ccco3)c[nH]c2c1 | -1.53%
CC(=O)N1CCC2(CC1)C/C(=N\NC(=S)Nc1ccccc1C)c1cc(O)ccc1O2 | -61.1%
CCC(O)CNc1nc(SC)nc2sc3c(c12)CCN(C)C3 (centres unmarked) | 0.847%
O=C(COc1ccccc1)Nc1nccs1 | -13.5%
O=C(NCc1ccc(F)cc1Cl)C1CCN(S(=O)(=O)N2CCC3(CC2)OCCO3)CC1 | -13.9%
CCN(CC)N=Nc1cccc(NC(C)=O)c1 | 0.363%
O=C(COc1ccc(-c2ccccc2)cc1)N1CCN(C(=O)c2cccnc2)CC1 | -57.9%
CN(CCCS(=O)(=O)[O-])c1ccc(/C=C/c2ccc3ccccc3[n+]2C)cc1 | 19.6%
O=C(CSc1ccccc1)NCC1(N2CCCCC2)CCCCC1 | -0.798%
Cc1cc(C)n2c(-c3ccccc3Cl)nnc2n1 | -14.8%
CN1CCN(S(=O)(=O)c2cccc(C(=O)N3CCN(c4ccccc4F)CC3)c2)CC1 | -0.195%
Cc1cccc(NC(=O)CCN2CC(C)CC(C)C2)c1.Cl (centres unmarked) | -49.2%
Cc1ccccc1NC(=S)N(CCN(C)C)C(C)c1ccco1 (centres unmarked) | -12.1%
O=C(Cn1c(=O)c2cccn2c2cccnc21)NCCCN1CCN(c2ccc(F)cc2)CC1 | -76.4%
CC1CCN(c2ccc(C(=O)Nc3ccc4c(c3)OCO4)cc2[N+](=O)[O-])CC1 | 7.17%
CCCOc1cc(C)c(S(=O)(=O)NC2CC(C)(C)NC(C)(C)C2)cc1C | -15%
CC(=O)[C@@]1(O)CC[C@H]2[C@@H]3CCC4=CC(=O)CC[C@]4(C)[C@H]3CC[C@@]21C | 1.7%

Compound | hERG current change (%, negative = inhibition) at 10uM
C/C(CC(=O)Nc1ccc(Cl)cc1Cl)=N\NC(=O)C(=O)NCCO | 6.64%
COc1ccc(C(=O)COc2ccc3ccc(=O)oc3c2)cc1 | -3.32%
CC(C)C(C(=O)NCC1CCCO1)N(Cc1ccccc1)C(=O)CNS(=O)(=O)c1ccccc1 (centres unmarked) | 18.4%
O=C(NC1CCCC1)C1CC(=O)N(CCc2ccccc2)C1 (centres unmarked) | 9.66%
CSCCC(NS(=O)(=O)c1cc(C(=O)O)ccc1Cl)C(=O)O (centres unmarked) | 45%
CCOC(=O)c1ccccc1NC(=O)C1CCN(c2ncnc3sc(C)c(C)c23)CC1 | -11.4%
CCN1CCN(CCCNC(=O)c2cc3sccc3n2CC)CC1 | -40.8%
C=C[C@]1(C)C[C@@H](OC(=O)CSCCN(CC)CC)[C@]2(C)C(C)CC[C@]3(CCC(=O)[C@H]32)[C@@H](C)[C@@H]1O (some centres unmarked) | -61.9%
CCOC(=O)c1cnc(SCC(=O)Nc2nnc(CC)s2)nc1N | 8.46%
COc1ccc(NC(=O)c2ccccc2C)cc1 | 14.9%
CCc1ccccc1NC(=S)N(Cc1cccnc1)Cc1ccco1 | -18.8%
CCC12CN(C(=O)c3ccc(C)cc3)CC(CC)(CN(C(=O)c3ccc(C)cc3)C1)C2=O | -33.3%
CC1CCN(c2ccc(C(=O)N3CCOCC3)cc2[N+](=O)[O-])CC1 | -0.762%
CCO[C@H]1OC(C(=O)N2CCOCC2)=C[C@@H](C2CC2)[C@@H]1CCCO | 19.9%
Cc1nc(N)nc(Nc2ccc(Cl)cc2)c1Br | -7.99%
O=C(CSc1ccc2nnc(CCNC(=O)c3ccccc3)n2n1)NCc1ccccc1 | -8.24%
C[C@]12CCC(=O)C=C1CCC1C2CC[C@@]2(C)C1CC[C@@]2(O)CC#N (some centres unmarked) | -59.8%
CCN1C(=O)CC(N2CCN(c3ccc(C(=O)c4ccncc4)cc3)CC2)C1=O (centres unmarked) | -12.3%
CC(=O)Nc1ccc(NC(=O)c2oc3cc(C)c(C)cc3c2C)cc1 | 7.5%
Cc1ccc(N(CC(=O)NC2CCCCC2)S(=O)(=O)c2cccs2)cc1 | 5.9%
CN1CCN(c2ccc([N+](=O)[O-])cc2C(=O)Nc2ccccc2)CC1 | -71.1%
Cc1ccc(-c2noc(CCC(=O)Nc3ccccc3N3CCN(C)CC3)n2)cc1 | -33.7%
CCn1c(SCC(=O)Nc2ccc3c(c2)OCO3)nnc1-c1ccccc1O | 7.21%
